Bioassay records deposited in PubChem BioAssay by National Center for Advancing Translational Sciences (NCATS).
Most compounds without a hit are left out; they make up all but 3.6% or so of the library.
TRHR ag: agonists of human TRH receptor; P34981; TRHR cells, calcium flux fluo-8, FDSS agonist mode; activation, % at 2 µM; 360,000 tested, 0.18% active; note: 0% is about no effect
Target sequence (P34981 whole entry, looked up): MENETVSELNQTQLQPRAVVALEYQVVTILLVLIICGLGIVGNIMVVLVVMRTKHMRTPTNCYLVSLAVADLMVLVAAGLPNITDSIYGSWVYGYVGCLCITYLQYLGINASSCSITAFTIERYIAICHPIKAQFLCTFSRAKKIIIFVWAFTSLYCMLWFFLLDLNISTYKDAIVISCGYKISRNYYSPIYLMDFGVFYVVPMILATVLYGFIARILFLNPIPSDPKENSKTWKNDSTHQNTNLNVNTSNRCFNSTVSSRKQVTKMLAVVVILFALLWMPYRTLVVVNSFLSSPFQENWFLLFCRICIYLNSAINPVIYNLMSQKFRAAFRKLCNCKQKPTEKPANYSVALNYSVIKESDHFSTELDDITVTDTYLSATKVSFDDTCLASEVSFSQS
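In this calcium-flux screen, cells bearing human TRHR are dye-loaded with fluo-8, baselined for 10 cycles, then exposed to library compounds; positive kinetic calcium responses during the agonist phase mark hits, with TRH as control.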
LDHA block: LDHA (human) enzyme inhibition. 480,000 tested, 0.15% active. purified LDHA, NADH/diaphorase-resazurin fluorescence; hits give low values. activity change, % (values are at about 110 or 230 µM). AID 1347041. P00338; in the data active = activity change below about -30%;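 note: plate controls were DMSO wells for no effect and wells without enzyme for full effect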
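Human LDH5 at 2 nM final in Tris HCl pH 7.4 with 0.06 mM NADH and 0.2 mM pyruvate, reacted 5 minutes at room temperature. Remaining NADH coupled via diaphorase/resazurin; resorufin fluorescence read at 0 and 20 minutes, normalized to enzyme-free and DMSO wells.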
D1 agonist: activates the human D1 dopamine receptor | P21728 | HEK293 T-REx D1 cells, calcium flux, agonist mode | activation, % at 2 µM | 360,000 tested, 1% active; note: 0% is about no effect
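Tetracycline-induced HEK293 TREx D1 cells, force-coupled to calcium signalling, were dye-loaded with a no-wash calcium kit. Compound was pin-added after a 10 s baseline. Fluorescence was read kinetically at 1 cycle/s for 180 s, with calcium rises flagged as agonism.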
D1 PAM: human D1 dopamine receptor positive modulation. P21728. HEK293 TREx D1 cells, calcium flux, dopamine EC20 potentiation. potentiation, % at 10 µM. 360,000 tested, 0.036% active; in the data active = potentiation above about 30%; note: 0% is about no effect
D1 antag: blocks dopamine activation of the human D1 receptor; HEK293 TREx D1 cells, calcium flux, dopamine EC80; hits give low values; activity change, negative = inhibition, % at 10 µM; 360,000 tested, 3.2% active; AID 504652; in the data active = activity change below about -30%; note: % is set by controls: 0 for no effect and ±100 for the full control effect
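Inducible Hek293 Trex D1 cells (tetracycline, overnight, 30 C). Calcium dye 30–90 min RT. Antagonist mode: EC80 dopamine added after 180 s compound read.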
TRHR PAM: allosterically enhances the human TRH receptor | enhancement, % at 2 µM | TRHR cells, fluo-8 calcium fluorescence, EC20 TRH enhancement | AID 493056 | 360,000 tested, 0.66% active; in the data active = enhancement above about 30%; note: 0% is about no effect
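TRHR-expressing cells loaded with fluo-8 calcium dye were read kinetically (ex 480/em 530) during compound addition, then stimulated with an EC20 of TRH (10 nM final). Enhancement of the Gq-mediated intracellular calcium response was scored.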
* = called active by the depositor; · = no result shown; ! = not confirmed by another sample. Cut-off read from the data, not from the text of the source, unless noted: active = activation above about 30%; inactive = the rest.

SMILES | TRHR ag | LDHA block | D1 agonist | D1 PAM | D1 antag | TRHR PAM
CC(C)(C)NS(=O)(=O)c1ccc2nc(NC(=O)c3cccnc3)sc2c1 | 0 | -5 | 4 | 3 | 8 | -5
O=C1OCCC1N1CCN(c2ccccc2O)CC1 (stereo unspecified) | · | 38 | · | · | · | ·
O=C(NCc1ccc(S(=O)(=O)N2CCOCC2)cc1)c1ccc(Cl)cc1O | · | 4 | · | · | · | ·
CCCNc1c(C)cccc1C | · | -3 | · | · | · | ·
N#CCCN(CCN1CCCC1)S(=O)(=O)c1ccc(-c2ccc([N+](=O)[O-])cc2)cc1 | 0 | -1 | 39* | -6 | 0 | -8
COc1ccc(-c2nnc3sc(CN4C(=O)c5ccccc5C4=O)nn23)cc1 | 0 | -3 | 4 | 2 | -5 | 36*
CO[C@H]1C[C@@H]2CC[C@@H](C)[C@@](O)(O2)C(=O)C(=O)N2CCCC[C@H]2C(=O)O[C@H]([C@H](C)C[C@@H]2CC[C@@H](O)[C@H](OC)C2)CC(=O)[C@H](C)/C=C(/C)[C@@H](O)[C@@H](OC)C(=O)[C@H](C)C[C@H](C)C=C/C=C\C=C/1C | · | 1 | · | · | · | ·
CN1CCc2c(sc(NC(=O)c3ccc(S(=O)(=O)N4CCCCCC4)cc3)c2C(N)=O)C1 | 51* | -7 | 19 | 4 | 15 | 3
c1ccc(Oc2cc(-c3ccccc3)nc(-c3ccccc3)n2)cc1 | 1 | -9 | 9 | 4 | 38 | -9
CCOc1cc(C(Nc2cc(C)ccn2)c2ccc3cccnc3c2O)ccc1OC (stereo unspecified) | -1 | 6 | 5 | -4 | -6 | 41*
O=C(OCn1nnc2ccccc2c1=O)c1cc(-c2ccccc2Cl)nc2ccccc12 | 0 | -1 | 3 | -7 | 4 | 0
COCCNCCOc1ccccc1-c1ccccc1 | 0 | -18 | 17 | -7 | -31* | 10
COc1ccccc1-c1cc2nc(C)c(CCC(=O)NCCc3ccc(SC)cc3)c(C)n2n1 | -1 | -3 | 8 | -6 | -47* | -11
C/C(=N/n1cnnc1)c1cccnc1 | 0 | 2 | 2 | -1 | -5 | 2
COc1cc(/C=C2\SC(=S)N(NS(=O)(=O)c3ccccc3)C2=O)ccc1O | 14 | 3 | 44* | 0 | -3 | -7
CN1CCN(S(=O)(=O)c2ccc(NC(=O)c3ccccc3Cl)cc2)CC1 | 0 | -5 | 0 | -9 | -33* | -3
Cc1ccc2sc(N(CCCN(C)C)C(=O)CCS(=O)(=O)c3ccccc3)nc2c1C | 3 | -1 | 64* | -7 | -17 | -2
CCC1CCCCN1CCCNC(=O)c1cn(CC)c2ccc(S(=O)(=O)N(C)C3CCCCC3)cc2c1=O (stereo unspecified) | 0 | 0 | 0 | -4 | -38*! | 7
Cc1ccccc1NC(=O)c1cccc(S(=O)(=O)Nc2cccc(C(=O)O)c2)c1 | 0 | -9 | -3 | 2 | -31* | -4
O=C1Cc2cc(C(=O)CSc3nnc(-c4ccc(O)cc4)o3)c(Cl)cc2N1 | · | 1 | · | · | · | ·
O=C(CSc1nc2cc(S(=O)(=O)N3CCOCC3)ccc2o1)Nc1c(F)cccc1F | 0 | -7 | 6 | -3 | -32* | 12
CCc1noc(C)c1C(=O)N1CCN(S(=O)(=O)c2ccc(C)cc2C)CC1 | 0 | -3 | 6 | 1 | 4 | 1
C=C(C)CC(NCc1ccco1)c1ccc(OC)cc1 (stereo unspecified) | 1 | -3 | 5 | 4 | -36* | -3
CCOC(=O)/C(C#N)=C\c1ccc(CC)s1 | 0 | -4 | -1 | 5 | 2 | 6
O=S1(=O)C[C@H](NC2CCCC2)[C@@H](S(=O)(=O)c2ccccc2)C1 | · | -5 | · | · | · | ·
SMILES | TRHR ag | LDHA block | D1 agonist | D1 PAM | D1 antag | TRHR PAM
Cc1ccc(C(=O)Nc2ccc(-c3nc4ccc(C)cc4s3)cc2)c(C)c1 | · | 9 | · | · | · | ·
CCOC(=O)C1(CCc2ccccc2)CCN(Cc2ccc(O)cc2)CC1 | 0 | -7 | 18 | -6 | -86* | 2
CCOC(=O)c1c(NC(=O)COC(=O)C2CCC2)sc(C(=O)N(C)C)c1C | 0 | 2 | 3 | -9 | -46* | 1
Cc1cc(C)c([N+](=O)[O-])cc1NC(=O)CCSc1ccccc1Cl | 0 | -11 | 5 | 1 | -35* | -1
O=C(c1ccc([N+](=O)[O-])cc1)N1CCSC1c1cccc(Cl)c1 (stereo unspecified) | 1 | 1 | 3 | -12 | -35* | -1
COc1ccc(-c2noc(N3CCC(C(=O)NCc4ccc(F)cc4)CC3)n2)cc1 | 0 | 1 | 10 | -10 | -36* | 0
O=C(Cc1cn2ccsc2n1)Nc1ccc(S(=O)(=O)N2CCCC2)cc1 | · | 3 | · | · | · | ·
CCC(CO)N=CC1=C(O)CC(c2ccccc2)CC1=O (stereo unspecified) | 0 | -11 | -2 | -3 | 11 | 32*
CCOC(=O)N1CCc2c(sc3c2c(=O)n(-c2ccc(Cl)cc2)c(=O)n3CC(=O)c2ccc(F)cc2)C1 | 5 | 2 | 22 | -4 | -31* | 5
N#C/C(=N\Nc1ccc(Cl)cc1)C(N)=S | 3 | -18 | 30* | -3 | -15 | -5
COc1ccc(/C=N/NC(=O)c2nnn(-c3nonc3N)c2-c2cccs2)cc1OC | 1 | -11 | 5 | 0 | -12 | -1
Cc1ccc(OCCn2cnc3c2c(=O)n(C)c(=O)n3C)cc1 | 0 | -4 | 6 | -6 | -32* | 3
CCCNC(=O)NNC(=O)C(CC)c1ccccc1 (stereo unspecified) | · | 3 | · | · | · | ·
COc1ccc(OCCCC(=O)N2CCCc3ccccc32)cc1 | -1 | -5 | 4 | -8 | -34* | -4
O=[N+]([O-])c1c(Nc2ccccc2Cl)ccc2nonc12 | · | -1 | · | · | · | ·
COc1ccc(/C=C/C(=O)c2ccc(C3CCCCC3)cc2)cc1O | · | 10 | · | · | · | ·
CCC1CCCCN1C(=O)Cn1c(=O)n(-c2ccc(F)c(C)c2)c(=O)c2sccc21 (stereo unspecified) | · | -39* | · | · | · | ·
O=C(COC(=O)C12CC3CC(CC(O)(C3)C1)C2)Nc1ccc(Cl)cc1F | -1 | 0 | 0 | 2 | -4 | -3
O=C(OC1CCOC1=O)c1cc(-c2ccc(Br)cc2)nc2ccccc12 (stereo unspecified) | 0 | -6 | 6 | 3 | 12 | 17
CN(C)c1ccc(C(=O)Nc2ccccc2-c2ccccc2)cc1 | · | 8 | · | · | · | ·
CN1CCN(C(C(=O)O)c2c[nH]c3cc(Br)ccc23)CC1 (stereo unspecified) | · | 1 | · | · | · | ·
O=C(CCn1cccc1)N1CCc2ccccc21 | 0 | -4 | -2 | -6 | -31* | 1
S=C(NCc1ccccc1)NCc1ccccc1 | -1 | -3 | 17 | 2 | -52* | 4
CCN(CC(=O)NCc1cccs1)C(=O)/C=C/c1ccc(OC)cc1OC | 0 | -11 | 2 | -5 | 12 | -11
CCCCS(=O)CCC(=O)O (stereo unspecified) | · | 28 | · | · | · | ·
O=S(=O)(Nc1nc2ccccc2nc1NC1CCCC1)c1ccc2ccccc2c1 | · | 4 | · | · | · | ·
